Measurements: PMC5540273 (PLoS ONE, 2017)

How the values were obtained:
Conditions in all cases: concentration: 1 μM, replicates: in singlicate; n = 1
[1] = test system: EIF2AK1
[2] = test system: EPHA1
[3] = test system: EPHA2
[4] = test system: EPHA3
[5] = test system: EPHA4
[6] = test system: EPHA5
[7] = test system: EPHA6
[8] = test system: EPHA7
[9] = test system: EPHA8
[10] = test system: EPHB1
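Note: KINOMEscan kinase panel screen.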

SMILES	%Inh [1]	%Inh [2]	%Inh [3]	%Inh [4]	%Inh [5]	%Inh [6]	%Inh [7]	%Inh [8]	%Inh [9]	%Inh [10]
CCCc1ccc(S(=O)(=O)NC2CCN(c3ccnc(Nc4ccc(OC)cc4)n3)C2)cc1 (stereo not shown) [GSK1379737]	0%	15%	0%	0%	0%	0%	12%	0%	7%	0%
COc1cc2c(Nc3cccc(NC(=O)c4ccccc4)c3)ncnc2cc1OCCCN1CCOCC1 [GSK223810]	0%	7%	29%	6%	6%	0%	2%	3%	24%	4%
Cn1cc(-c2ccc3c(c2)CCN3C(=O)Cc2cccc(C(F)(F)F)c2)c2c(N)ncnc21 [GSK2606414]	1%	3%	0%	0%	0%	0%	0%	4%	14%	15%
Fc1ccc(Nc2nccc(-c3c(-c4ccc(Cl)cc4)nn4ncccc34)n2)cc1F [GW829058]	0%	13%	3%	27%	12%	24%	15%	8%	9%	20%
